Outcome and AC50 data for 36 molecules are collected here from PubChem BioAssay (EPA / NIEHS).

For orientation: AC50 means the concentration at which the activity in the assay is half-maximal.

Several values for one entry are separate records, joined by “and”; a condition that tells them apart may be missing. Equal entries are not always repeated. Some structures have more than one record in an assay (separate samples or runs), and their calls can disagree. Activity calls are given as the source filed them. Rule for the calls: active = hit-call score of the fitted dose curve at least 0.9, where 1 is the maximum; inactive = score below 0.9.

A short description of this assay: ATG_NRF2_ARE_CIS: Attagene CIS-FACTORIAL HepG2 Assay for human Nuclear Factor Erythroid 2 Related Factor 2 (NFR2) response to Antioxidant Response Elements (ARE) (AID 2282992). The settings on record: HepG2 Attagene ARE/NRF2 reporter, transcription factor activity; actives raise or lower the signal. As for the experimental part: ATG_CIS is a cell-based, multiplexed-readout assay that uses HepG2, a human liver cell line, with measurements taken at 24 hours after chemical dosing in a 24-well plate.ATG_NRF2_ARE_CIS is one of 52 assay component(s) measured or calculated from the ATG_CIS assay. It is designed to make measurements of mRNA induction, a form of inducible reporter, as detected with fluorescence intensity signals by Reverse transcription polymerase chain reaction (RT-PCR) and Capillary electrophoresis technology.Data from the assay component ATG_NRF2_ARE_CIS was analyzed into 1 assay endpoint. This assay endpoint, ATG_NRF2_ARE_CIS, was analyzed with bidirectional fitting relative to DMSO as the negative control and baseline of activity. Using a type of inducible reporter, measures of mRNA for gain or loss-of-signal activity can be used to understand the reporter gene at the transcription factor-level as they relate to the gene NFE2L2. Furthermore, this assay endpoint can be referred to as a primary readout, because this assay has produced multiple assay endpoints where this one serves a reporter gene function. To generalize the intended target to other relatable targets, this assay endpoint is annotated to the dna binding intended target family, where the subfamily is basic leucine zipper.
Human liver HepG2 cells are transiently transfected with multiple reporter transcription units (MRTUs) in 6-well plates using FuGene 6 reagent (Roche; 3 ml FuGene/1 mg DNA). The MRTU constructs are regulated by a cis-regulating element (promoter). […] A major difference between the CIS and TRANS system is that in CIS activities of endogenous TFs are measured, whereas the TRANS assay evaluates changes in activities of exogenous, chimeric NR-Gal4 proteins. […] At the end of 24 hour incubation, total RNA was isolated using TriZol reagent (Invitrogen). The isolated RNA is then reverse-transcribed using oligo(dT) primer and Mo-MLV reverse transcriptase (Invitrogen) with DNAse I (Ambion) treatment for 30 min. The one-tenth of the produced cDNA was amplified by PCR using Taq DNA polymerase (Invitrogen) and two reporter sequence-specific primers. The PCR products were fluorescently labeled by primer extension with 6-arboxyfluorescein (6-FAM) 5'-labeled reporter sequence-specific primer (2 min at 95 C, 20 s at 68 C and 10 min at 72 C) and these products were digested with 5U of HpaI (New England Biolabs) for 2h at 37 C. The fragments were purified using Qiaquick PCR columns (Qiagen), analyzed on an ABI 3130xL genetic analyzer (Applied Biosystems) with peak positions identified by using a set of X-rhodamine (ROX)-labeled MapMarker1000 molecular weight standards (BioVentures). The raw capillary electrophoresis data was processed using Attagraph software (Attagene).
`C[C@]12CCC(=O)C=C1CC[C@@H]1[C@@H]2CC[C@]2(C)C(=O)CC[C@@H]12`: the result was inactive.

As to `CCCCCCOC(=O)c1ccccc1C(=O)OCCCCCC`, the AC50 was 16.2 µM (active).

Consider `C[C@]12CCC(=O)C=C1CC[C@@H]1[C@@H]2CC[C@@]2(C)[C@H]1CC[C@]2(C)O`, for which the AC50 is 60.3 µM (active) and 53.6 µM (active) and 91.5 µM (active).

On to `ClC1=C(Cl)[C@]2(Cl)[C@@H]3[C@H]4C[C@H]([C@@H]5O[C@H]45)[C@@H]3[C@@]1(Cl)C2(Cl)Cl`, for which the outcome was inactive.

Take `Clc1ccc(C(c2ccccc2Cl)C(Cl)(Cl)Cl)cc1` (stereo not given): the AC50 is 41.4 µM (active) and 39.6 µM (active) and 21.3 µM (active); the outcome was inactive.

For the molecule `CC#Cc1cc(C)nc(Nc2ccccc2)n1`, the AC50 is 56.5 µM (active).

Take `Sc1ccccc1`: the molecule was called inactive and the AC50 was 66 µM (active).

In the case of `Cc1ccccc1O`, the call was inactive.

For `Cc1cc(-c2ccc(N)c(C)c2)ccc1N`, the molecule was called inactive.

With `N#Cc1ccc(N(CC(N)=O)CC(F)(F)F)cc1C(F)(F)F`, the AC50 was 170 µM (active).

On to `Cc1ccccc1CO[C@@H]1C[C@@]2(C(C)C)CC[C@]1(C)O2`, for which the AC50 was 2.86 µM (active).

In the case of `ClC1=C(Cl)[C@]2(Cl)[C@@H]3[C@@H]4C[C@@H]([C@H]5O[C@@H]45)[C@@H]3[C@@]1(Cl)C2(Cl)Cl`, the AC50 was 112 µM (active).

For the molecule `CC(C)(c1ccccc1)c1ccc(O)cc1`, the AC50 was 33.4 µM (active) and 45.2 µM (active) and 22.5 µM (active).

For `CO/C=C(/C(=O)OC)c1ccccc1COc1cccc(C(F)(F)F)n1`, the AC50 is 5.41 µM (active).

Take `CCNc1nc(NC(C)C)nc(SC)n1`: the molecule was classed as inactive.

Consider `Cc1cccc(C)c1N`, for which the molecule was called inactive.

In the case of `CN(C)CCO`, the call was inactive.

As for `ClC(Cl)=C(c1ccc(Cl)cc1)c1ccc(Cl)cc1`, the AC50 is 50.7 µM (active) [middle of 4 runs].

In the case of `Cc1ccc(O)c(C)c1`, the AC50 was 7.51 µM (active).

With `Cc1cc2c3c(c1)C(c1ccccc1)=N[C@@H](NC(=O)c1ccncc1)C(=O)N3CC2`, the AC50 is 96.6 µM (active).

As to `CCC(=O)O[C@H]1CC[C@H]2[C@@H]3CCC4=CC(=O)CC[C@]4(C)[C@H]3CC[C@]12C`, the AC50 is 158 µM (active) [middle of 4 runs].

For the molecule `CCC(C)(c1ccc(O)cc1)c1ccc(O)cc1`, the molecule was classed as inactive; the AC50 is 20 µM (active) and 15.3 µM (active) and 9.27 µM (active).

For `C=CC(=O)NCNC(=O)C=C`, the AC50 was 61.1 µM (active).

For the molecule `CCCCCCCCCc1ccc(O)cc1`, the AC50 is 11.1 µM (active) and 26.6 µM (active) and 14.3 µM (active).

On to `O=NN(c1ccccc1)c1ccccc1`, for which the AC50 was 78.9 µM (active).

On to `CCOC(=O)C(O)(c1ccc(Cl)cc1)c1ccc(Cl)cc1`, for which the molecule was called inactive.

Take `Clc1ccc(Cl)cc1`: the outcome was inactive.

For `Cc1ccccc1[N+](=O)[O-]`, the result was inactive.

For `NS(=O)(=O)C(F)(F)C(F)(F)C(F)(F)C(F)(F)C(F)(F)C(F)(F)C(F)(F)C(F)(F)F`, the AC50 is 28.9 µM (active) and 268 µM (active) and 15.4 µM (active).

`C=CC(N)=O`: the AC50 was 66.5 µM (active).

On to `Nn1cnnc1`, for which the molecule was classed as inactive.

For the molecule `CCOP(=S)(OCC)SCSC(C)(C)C`, the AC50 was 67 µM (active) and the outcome was inactive.

For the molecule `ClC1=C(Cl)[C@]2(Cl)[C@@H]3[C@@H](Cl)[C@H]4O[C@H]4[C@@H]3C1(Cl)C2(Cl)Cl`, the AC50 was 28.4 µM (active).

For `CCC(C)(CC)c1cc(NC(=O)c2c(OC)cccc2OC)on1`, the AC50 is 0.289 µM (active).

In the case of `c1ccc(-c2ccccc2)cc1`, the result was inactive.

As for `CC(C)C(=O)OCC(C)(C)C(OC(=O)C(C)C)C(C)C` (stereo not given), the outcome was inactive.
